Experiment [1] deals with Estrogen receptor (Homo sapiens) (UniProt P03372). Nature of the experiment: qHTS assay to identify small molecule antagonists of the estrogen receptor alpha (ER-alpha) signaling pathway using the BG1 cell line in the presence of 0.1 nM 17-beta-estradiol (AID 1259244). Further: nearly all actives have a fitted effect of over 50% in size. The procedure, abridged:
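Luciferase luminescence (ONE-Glo, 30 min at room temperature) was read after 22 hr at 37C exposure to compounds plus 17beta-estradiol at 0.1 nM final. Cells were VM7Luc4E2 with endogenous ER-alpha and an ERE-driven luciferase, pre-cultured 5 days in hormone-depleted medium.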
Background: In qHTS, concentration-response curves come from the screen itself.

Experiment [2] can be described thus: qHTS assay to identify small molecule HDAC inhibitors (AID 1259364). Further: nearly all actives have a fitted effect of over 45% in size. Further: potency means the concentration at half of the fitted maximal effect. The procedure, abridged: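 Luminescence read after 30 min room-temperature HDAC-Glo incubation measures cellular class I/II HDAC activity. Compounds were applied for 2 hr at 37 C to HCT-116 wild-type cells seeded the day before.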
A short description of experiment [3]: qHTS assay to identify small molecule HDAC inhibitors - cell viability counter screen (AID 1259365). Further: series mostly up to about 92 µM; nearly all actives have a fitted effect of over 50% in size. The procedure, abridged: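 Wild-type HCT-116 cells, 1,500/well, cultured overnight, then compound-treated 2 h at 37 C. Viability measured as ATP luminescence with CellTiter-Glo after 30 min at room temperature.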
Experiment [4] can be described thus: qHTS assay to identify small molecule agonists of the sonic hedgehog signaling (Shh) pathway - cell viability counter screen (AID 1259366). Further: nearly all actives have a fitted effect of over 50% in size. Further: potency means the concentration at half of the fitted maximal effect. The procedure, abridged: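 NIH/3T3-derived Gli1-Luc reporter cells, 2,000 per well, received compound after 4 h and were treated about 23 h at 37C. Viability measured in the same wells by CellTiter-Fluor fluorescence after 1 h.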

Experiment [5] can be described thus: qHTS assay to identify small molecule antagonists of the sonic hedgehog signaling (Shh) pathway - cell viability counter screen (AID 1259367). Further: nearly all actives have a fitted effect of over 55% in size. Further: potency means the concentration at half of the fitted maximal effect. The procedure, abridged:
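Cytotoxicity was assessed in parallel with Shh reporter activity by measuring live-cell protease fluorescence (CellTiter-Fluor) in NIH/3T3 cells stably carrying Gli1-Luc, treated with compound under conditioned medium stimulation for 23 hr plus 1 hr reagent incubation.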

Experiment [6] is described as follows: qHTS assay to identify small molecule agonists of the sonic hedgehog signaling (Shh) pathway (AID 1259368; calls by dose curve;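 further: NIH/3T3-derived 3T3Gli1-Luc cells carrying a stable Gli1-driven firefly luciferase reporter; series mostly up to about 92 µM; nearly all actives have a fitted effect of over 15% in size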). The method, boiled down: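 Luminescence was read after 30 min at room temperature with luciferase reagent. Before that, 3T3Gli1-Luc cells (NIH/3T3 clone, stable Gli1-Luc reporter; 2,000/well) were exposed to compounds for 24 hr at 37C, 5% CO2, compounds being added 4 hr post-plating.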

Experiment [7] is described as follows: qHTS assay to identify small molecule antagonists of the sonic hedgehog signaling (Shh) pathway (AID 1259369; calls by dose curve; further: nearly all actives have a fitted effect of over 45% in size; further: potency means the concentration at half of the fitted maximal effect). The procedure, abridged: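 Antagonist mode: compound added to 3T3 Gli1-Luc cells followed by conditioned-medium stimulation, 24 h at 37 C, 5% CO2. Inhibition taken as loss of Gli1-driven luciferase luminescence.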
A short description of experiment [8]: qHTS assay to identify small molecule phospholipidosis (PLD) inducers (AID 1259344; active means well fitted curve in the direction sought with a large enough effect; an effect the other way counts as inactive or inconclusive). The method, boiled down: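 Cells (HepG2, 900 per well) attach for 4 h, receive LipidTOX Red and compound together, incubate 24 h at 37 C, are fixed 30 min with paraformaldehyde/Hoechst, then imaged at one site per well.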
Experiment [9] addresses Estrogen receptor beta (Homo sapiens) (UniProt Q92731). Nature of the experiment: qHTS assay to identify small molecule agonists of the estrogen receptor beta (ER-beta) signaling pathway (AID 1259377; active means well fitted activation curve with a large enough effect in the signal ratio in the repeat runs, not every such curve was filed as active; the % refers to the signal ratio). The procedure, abridged: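 ER-beta-UAS-bla HEK293T cells in medium with 2% charcoal-stripped FBS were exposed to compounds for 16 h at 37C. Beta-lactamase reporter activity was read as fluorescence after 2 h with LiveBLAzer B/G FRET substrate at room temperature.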

Experiment [10] has the same target. Nature of the experiment: qHTS assay to identify small molecule antagonists of the estrogen receptor beta (ER-beta) signaling pathway (AID 1259378; active means well fitted inhibition curve with a large enough effect in the signal ratio in the repeat runs, not every such curve was filed as active; the % refers to the signal ratio). The procedure, abridged:
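ER-beta-UAS-bla HEK293T (GripTite) cells in 2% charcoal-stripped FBS medium were preincubated 6 hr at 37C, dosed with compound, then stimulated with 1 nM E2 (final) for 16 hr; beta-lactamase reporter read by B/G FRET fluorescence after 2 hr substrate loading.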

Values joined by “and” are separate entries in the source; they are usually repeats but may differ in a detail not shown here. Equal values may be shown once. Results filed as inconclusive are left out. A structure can be active in one record and inactive in another. Active and inactive are the calls of the source. Unless noted, the call rests on the fitted dose curve; in most records, active means well fitted curve in the direction sought with a large enough effect in the repeat runs; inconclusive means weak or mixed curves; inactive means no such curve, though single readings can be large; an effect the other way counts as inactive or inconclusive.

Chain of Estrogen receptor (Homo sapiens) (P03372 whole entry, looked up): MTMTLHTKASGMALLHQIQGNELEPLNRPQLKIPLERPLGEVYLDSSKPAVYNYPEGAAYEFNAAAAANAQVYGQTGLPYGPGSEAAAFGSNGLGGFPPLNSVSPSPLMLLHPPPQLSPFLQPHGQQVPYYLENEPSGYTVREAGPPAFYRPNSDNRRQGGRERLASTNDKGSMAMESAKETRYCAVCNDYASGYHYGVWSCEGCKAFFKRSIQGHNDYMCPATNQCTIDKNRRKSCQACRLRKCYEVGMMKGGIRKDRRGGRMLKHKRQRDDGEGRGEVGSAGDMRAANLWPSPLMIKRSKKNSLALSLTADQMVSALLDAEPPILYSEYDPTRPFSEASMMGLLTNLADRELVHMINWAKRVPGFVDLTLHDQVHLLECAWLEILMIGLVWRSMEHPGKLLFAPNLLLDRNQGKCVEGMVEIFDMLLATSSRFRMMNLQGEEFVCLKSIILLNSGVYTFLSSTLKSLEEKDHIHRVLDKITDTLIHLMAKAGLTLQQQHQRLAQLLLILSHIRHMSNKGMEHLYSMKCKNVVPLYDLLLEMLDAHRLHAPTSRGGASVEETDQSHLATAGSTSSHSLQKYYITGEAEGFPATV
Chain of Estrogen receptor beta (Homo sapiens) (Q92731 whole entry, looked up): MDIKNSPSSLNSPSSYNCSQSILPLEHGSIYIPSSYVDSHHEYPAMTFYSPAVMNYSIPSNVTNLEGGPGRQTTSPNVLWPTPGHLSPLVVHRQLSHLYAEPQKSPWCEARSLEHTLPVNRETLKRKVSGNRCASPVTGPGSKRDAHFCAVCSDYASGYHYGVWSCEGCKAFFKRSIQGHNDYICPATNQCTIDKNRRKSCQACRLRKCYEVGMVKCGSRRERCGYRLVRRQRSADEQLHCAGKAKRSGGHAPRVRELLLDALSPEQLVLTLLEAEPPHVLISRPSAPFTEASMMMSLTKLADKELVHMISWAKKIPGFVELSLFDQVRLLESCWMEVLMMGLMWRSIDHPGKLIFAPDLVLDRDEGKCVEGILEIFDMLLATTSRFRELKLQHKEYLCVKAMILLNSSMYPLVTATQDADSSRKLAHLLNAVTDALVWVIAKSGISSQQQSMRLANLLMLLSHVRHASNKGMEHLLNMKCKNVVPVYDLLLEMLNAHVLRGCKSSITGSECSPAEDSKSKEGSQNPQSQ

`CCOP(OCC)OCC`: the Potency entry in experiment [1], in [2], in experiment [4], in [5] and in [7] was “inactive” throughout. Further, the outcome in [3] and in experiment [6] was inactive.

For `O=C(NC(=O)c1c(F)cccc1F)Nc1cc(Cl)c(OC(F)(F)C(F)C(F)(F)F)cc1Cl` (stereo not drawn), the Potency entry in experiment [1], in [2], in experiment [5], in experiment [7] and in experiment [9] was “inactive” each time. Further, the outcome in [8], in experiment [3], in experiment [6] and in experiment [10] was inactive.

For `O=[N+]([O-])c1ccc([As](=O)(O)O)cc1`, the Potency entry in [1], in experiment [2], in experiment [4], in experiment [5] and in experiment [7] was “inactive” each time. The compound was called inactive in experiment [8], in [3] and in experiment [6].

Regarding `CCOC(=O)c1ccccc1C(=O)OCC`, the Potency entry in experiment [1], in experiment [2], in [5] and in experiment [7] was “inactive” in each case. Moreover, the compound was classed as inactive in experiment [8], in [3] and in [6].

As to `Cc1cccc([N+](=O)[O-])c1`, the Potency entry in experiment [1], in experiment [2], in experiment [4], in experiment [5] and in experiment [7] was “inactive” in each case. The compound was called inactive in experiment [3] and in experiment [6].

In the case of `CN=C=S`, the Potency entry in experiment [1], in experiment [2], in [4] and in experiment [5] was “inactive” throughout. The result in [3] and in [6] was inactive. In addition, the Potency in [7] was 2.19 µM (active).

Consider `NCCc1ccc(O)cc1`, for which the Potency result in experiment [1], in experiment [2], in experiment [5], in [7] and in experiment [9] was “inactive” throughout. Further, the outcome in experiment [8], in [3], in [6] and in [10] was inactive.

For the compound `CN(C)CCO`, the Potency entry in [1], in [2], in experiment [5], in experiment [7] and in experiment [9] was “inactive” in each case. Further, the result in experiment [8], in experiment [3], in experiment [6] and in experiment [10] was inactive.

Regarding `Cc1ccccc1O`, the Potency entry in [1], in experiment [2], in [4], in experiment [5], in experiment [7] and in experiment [9] was “inactive” in each case. Moreover, the call in experiment [3], in [6] and in experiment [10] was inactive.

For the compound `CC(C)NC(=O)N1CC(=O)N(c2cc(Cl)cc(Cl)c2)C1=O`, the Potency result in experiment [1] and in [2] was “inactive” each time. Moreover, the outcome in experiment [3] and in experiment [6] was inactive. Moreover, the Potency in [4] was 48.6 µM (active) and inactive; in experiment [5], 54.5 µM (active) and inactive; in experiment [7], 10.9 µM (active).

For `CCCCCCCCCl`, the Potency entry in [1], in [2], in experiment [5], in [7] and in [9] was “inactive” in each case. In addition, the outcome in experiment [3], in experiment [6] and in [10] was inactive.

For `CCN(CC)c1ccccc1`, the Potency result in [1], in experiment [2], in experiment [4], in [5], in experiment [7] and in experiment [9] was “inactive” in each case. Besides, the call in experiment [3], in experiment [6] and in experiment [10] was inactive.

With `CCCCOC(=O)c1ccccc1C(=O)OCCCC`, the Potency entry in [1], in [2], in experiment [5], in experiment [7] and in experiment [9] was “inactive” throughout. Moreover, the call in experiment [3], in [6] and in experiment [10] was inactive.

As to `CCCCCOC(=O)c1ccccc1C(=O)OCCCCC`, the Potency entry in experiment [1], in experiment [2], in experiment [5], in experiment [7] and in [9] was “inactive” throughout. Further, the compound was called inactive in experiment [3], in [6] and in [10].

Take `CCNc1nc(NC(C)(C)C)nc(SC)n1`: the Potency result in experiment [1], in [2], in experiment [5] and in experiment [9] was “inactive” in each case. For the same compound, the compound was classed as inactive in experiment [3], in [6] and in experiment [10]. For the same compound, the Potency in experiment [7] is 1.7 µM (active) and 6.11 µM (active).

Consider `COP(N)(=O)SC` (stereo not drawn), for which the Potency result in [1], in experiment [2], in experiment [4], in [5], in experiment [7] and in [9] was “inactive” throughout. The result in [3], in experiment [6] and in [10] was inactive.

Consider `BrCCBr`, for which the Potency entry in [1], in experiment [2], in experiment [4], in experiment [5], in experiment [7] and in experiment [9] was “inactive” each time. Further, the compound was classed as inactive in experiment [3], in experiment [6] and in [10].

For `O=Cc1cccc(Oc2ccccc2)c1`, the Potency result in [1], in [2], in experiment [4], in experiment [5], in [7] and in experiment [9] was “inactive” each time. Also, the compound was called inactive in experiment [3], in experiment [6] and in experiment [10].

Turning to `C1CN2CCN1CC2`, the Potency entry in [1], in experiment [2], in experiment [4], in experiment [5], in experiment [7] and in experiment [9] was “inactive” throughout. In addition, the result in [3], in [6] and in experiment [10] was inactive.

On to `CC(C)C1(C)N=C(c2nc3ccccc3cc2C(=O)O)NC1=O` (stereo not drawn), for which the Potency result in experiment [1], in experiment [2], in experiment [5], in experiment [7] and in experiment [9] was “inactive” in each case. For the same compound, the compound was called inactive in experiment [3], in [6] and in experiment [10].

As for `CC(C#N)CCC#N` (stereo not drawn), the Potency entry in experiment [1], in experiment [2], in experiment [5], in experiment [7] and in experiment [9] was “inactive” in each case. For the same compound, the outcome in experiment [3], in [6] and in experiment [10] was inactive.

Turning to `C1CC2OC2CC1C1CO1` (stereo not drawn), the Potency entry in experiment [1], in experiment [2], in [4], in experiment [5], in [7] and in [9] was “inactive” each time. The compound was classed as inactive in experiment [3], in experiment [6] and in experiment [10].

Consider `CNC(=O)Oc1ccccc1OC(C)C`, for which the Potency result in [1], in experiment [2], in experiment [5], in experiment [7] and in [9] was “inactive” throughout. Moreover, the result in experiment [3], in experiment [6] and in [10] was inactive.

Turning to `CC(Oc1ccc(Cl)cc1Cl)C(=O)O` (stereo not drawn), the Potency entry in experiment [1], in [2], in experiment [5] and in experiment [7] was “inactive” each time. Also, the call in [3] and in experiment [6] was inactive.

With `COC(=O)NS(=O)(=O)c1ccc(N)cc1`, the Potency entry in [1], in [2], in experiment [4], in [5], in [7] and in [9] was “inactive” throughout. Also, the result in [3], in [6] and in experiment [10] was inactive.

For the compound `CC(C)OC(=O)Nc1cccc(Cl)c1`, the Potency entry in experiment [1], in [4], in [5], in experiment [7] and in experiment [9] was “inactive” in each case. In experiment [2], the Potency is 15.1 µM (active) and 13.7 µM (active). In addition, the call in [3], in experiment [6] and in [10] was inactive.

Values taken from PubChem BioAssay (Tox21).
